Compound activity: PubChem, Bradner/Qi Labs at DFCI
CBX7 inh: CBX7 chromodomain binding inhibitors, primary screen, biochemical, AlphaScreen | Chromobox protein homolog 7 (Homo sapiens), O95931 | AlphaScreen His6-CBX7 / biotin-H3K27me3 peptide binding; active compounds read low | normalised signal (fraction of DMSO) (test concentration not listed) | 1.1% of 66,000 active | AID 1224903, 2016; in the data active = normalised signal below about 0.5
Target sequence (O95931 whole entry, looked up): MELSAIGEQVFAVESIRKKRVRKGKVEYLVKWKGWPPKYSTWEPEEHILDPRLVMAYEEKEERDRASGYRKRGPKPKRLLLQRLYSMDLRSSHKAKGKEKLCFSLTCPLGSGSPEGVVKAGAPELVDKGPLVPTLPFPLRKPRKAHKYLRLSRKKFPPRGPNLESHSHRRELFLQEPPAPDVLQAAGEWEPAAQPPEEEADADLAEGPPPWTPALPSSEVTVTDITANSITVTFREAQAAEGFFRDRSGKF
Active calls of the source: *; ! = not confirmed by another sample. The full list was thinned out, with hits kept by preference.

SMILES	CBX7 inh
Cc1nc(C)c(-c2csc(Nc3ccc(C(=O)O)cc3)n2)s1	0.88
O=C(c1ccc2c(c1)N(Cc1ccccc1)CCS2)N1CCCCCC1	0.46*
COc1cccc(NC(=O)C(=O)NCCCn2ccnc2)c1	0.87
O=C(Nc1ccc2c(c1)OCCO2)c1n[nH]c(=O)c2ccccc12	1.1
Cc1cc(NC(=O)c2nccnc2C(=O)O)ccc1F	0.61
COc1cccc2c(S(=O)(=O)Nc3ccc(C(=O)O)cc3)ccnc12	0.12*
CCOC(=O)CNC(=O)c1cc(-c2ccc3c(c2)OCO3)nc2ccccc12	1.1
CCCCN(CC)S(=O)(=O)c1ccc(C(=O)Nc2nnc(C)o2)cc1	0.024*
CCc1nnc(NC(=O)c2ccc(S(=O)(=O)N(CCC#N)CCC#N)cc2)o1	0.056*
CCn1cnc2cc(NCc3cccc(OC)c3OC)ccc21	0.94
CCCSc1oc(-c2ccc(C)cc2)nc1S(=O)(=O)c1ccccc1	1.1
FC(F)(F)c1cccc(-n2cc(-c3ccccc3)c3c(NCc4cccs4)ncnc32)c1	0.99
O=C(C1CCC(Cn2c(=O)[nH]c3ccccc3c2=O)CC1)N1CC=C(c2ccccc2)CC1 (stereo not drawn)	0.61
COc1ccc(-c2nnc(NC(=O)c3ccc(S(=O)(=O)N(C)Cc4ccccc4)cc3)o2)cc1	0.0078*
CCCCN(CC)S(=O)(=O)c1ccc(C(=O)Nc2nc(-c3ccncc3)cs2)cc1	1
O=C(NCCc1ccc(Cl)cc1)C1CCCN(S(=O)(=O)c2cccnc2)C1 (stereo not drawn)	1
CCCC(=O)NC(c1ccccc1OC)c1cc(Cl)c2cccnc2c1O (stereo not drawn)	0.84
COc1cc(OC)cc(C(=O)Nc2nc(-c3ccccn3)cs2)c1	0*
Cc1cccc(NC(=O)CSc2nnc(CNC(=O)c3c(F)cccc3Cl)o2)c1	1.1
COc1ccc(NC(=O)Cn2cc(S(=O)(=O)c3ccc(F)cc3)c(=O)c3ccccc32)cc1OC	0.99
Brc1ccc(-c2csc(Nc3ccc4c(c3)OCO4)n2)cc1	0.35*!
Cc1noc(C)c1S(=O)(=O)N(C)CC(=O)N1CCc2ccccc21	1
CC(=O)N1CCc2cc(S(=O)(=O)NCCc3ccc(C)cc3)ccc21	1.1
Cc1ccc(C)c(N2CC(c3nc4ccccc4n3CCOc3ccccc3)CC2=O)c1 (stereo not drawn)	0.7
CCCCOc1ccccc1C1CC(=O)Nc2cc(OCC)c(OCC)cc21 (stereo not drawn)	1
SMILES	CBX7 inh
CCn1c(C(=O)N2CCCC(C(=O)N3CCN(c4cccc(C)c4)C(C)C3)C2)cc2sccc21 (stereo not drawn)	0.6
Cc1n[nH]c(C)c1CCCCCCOc1ccc(F)cc1	1
CCOC(=O)c1cnc2ccc(OCC)cc2c1Nc1ccc(Cl)c(Cl)c1	1.1
COc1ccccc1Nc1nc(-c2sc(NC(C)=O)nc2C)cs1	0.94
CCCCN(CCCC)S(=O)(=O)c1ccc(C(=O)Nc2ccccc2-c2nc3ccccc3[nH]2)cc1	1
COc1ccc(Cc2noc(-c3cc(-c4ccc(F)cc4)nc4ccccc34)n2)cc1	1.3
Cc1oc(-c2cccc(Cl)c2)nc1CN1CCCC(C(=O)NCCCN(C)c2ccccc2)C1 (stereo not drawn)	0.79
C=CCN(CC=C)S(=O)(=O)c1ccc(C(=O)Nc2nnc(COC)o2)cc1	0.069*
COc1ccc(-c2csc(Nc3cccc(C(C)=O)c3)n2)cc1OC	0.79
Cc1nc2cc(-c3ccccc3)nn2c(C)c1CCC(=O)NCCN1CCCC1	0.99
COc1ccc(-c2cc(C(F)(F)F)nc(NC(C)c3ccccc3)n2)cc1 (stereo not drawn)	1.4
O=C(CC(c1ccccc1)c1ccccc1O)NCC1(c2ccccc2)CCCC1 (stereo not drawn)	0.88
c1ccc2c(-c3nc(C4CCCCC4)no3)cc(-c3ccncc3)nc2c1	0.49*
COc1ccc(Nc2ncc(C(=O)NCCCN3CCCC3)c3ccccc23)cc1	1.1
CCOC(=O)c1cnc2ccc(OC)cc2c1Nc1ccc(C)cc1	0.99
COc1ccccc1Nc1nc(-c2ccncc2)nc2ccccc12	0.33*
CCOc1cc2c(cc1OCC)C(c1ccccc1F)CC(=O)N2 (stereo not drawn)	0.97
CCCCN(CC)S(=O)(=O)c1ccc(C(=O)Nc2ccccc2-c2nc3ccccc3s2)cc1	1.1
O=C(Nc1ccc2c(c1)OCO2)[C@H](CSCc1ccccc1)N1Cc2ccccc2C1=O	0.71
Cc1cccc(C)c1Nc1c(-c2ccccn2)nc2c(C)cccn12	0.87
COc1ccc(-n2c3c(cc(C(=O)NC4CC(C)(C)NC(C)(C)C4)c2=O)C(=O)CC(C)(C)C3)cc1	0.79
Cc1ccc(C)c(-c2csc(Nc3ncccn3)n2)c1	1
COc1ccc(Cl)cc1Nc1nc(-c2c(C)nc3sccn23)cs1	0.97
CC(=O)Nc1ccc(Nc2nc(-c3c(C)nc4ncccn34)cs2)cc1	1
Cc1ccccc1Nc1c(-c2ccccn2)nc2cccc(C)n12	0.24*
SMILES	CBX7 inh
CC(C)n1cnc2cc(NCc3ccccn3)ccc21	0.23*
Cc1[nH]c2ccc(OCc3ccccc3)cc2c1CCNC(=O)COc1ccc(F)cc1F	0.53
Cc1cccc(NC(=O)CSc2nnc(CNC(=O)COc3ccc(Cl)cc3)o2)c1	1
COc1ccc(Cn2c(=O)[nH]c3cc(C(=O)NCc4ccccc4Cl)ccc3c2=O)cc1	1
CCCC(=O)Nc1ccc(Cl)c(-c2nc3ncccc3o2)c1	1
Cc1ccc(-c2nnc(Nc3cccc(O)c3)c3ccccc23)cc1S(N)(=O)=O	0.93
CCOc1ccc(NC(=O)N(CCN2CCOCC2)Cc2ccc3c(c2)CCCN3CC)cc1	0.78
Cc1ccc(-c2noc(CN3CCC(C)CC3)n2)cc1	1.1
O=C(Nc1ccc2oc(-c3cc(Br)ccc3Cl)nc2c1)c1ccccc1F	1
COc1cccc(Nc2nc(-c3ccccc3F)nc3ccccc23)c1	0.33*
COc1ccc(C2C(C(=O)NCCN(C)C)CCC(=O)N2c2ccc(OC)cc2)cc1 (stereo not drawn)	1.4
COc1ccc(-c2nc(-c3ccccc3)c(-c3ccc(F)cc3)[nH]2)cc1	0.85
CCc1nnc(NC(=O)c2ccc(S(=O)(=O)N3CCCC(C)C3)cc2)o1 (stereo not drawn)	0.64
COc1ccccc1CNc1ccc2c(c1)ncn2C(C)(C)C	0.66
N#Cc1nc(COc2ccccc2F)oc1NCCc1ccccc1	0.49*
Cc1nc2sccn2c1-c1csc(Nc2ccc(Br)cc2)n1	0.92
COc1ccccc1Nc1nc(-c2ccccc2Cl)nc2ccccc12	1.3
CC1CC(C)CN(CCCNC(=O)CN2N=C(c3ccccc3)CCC2=O)C1 (stereo not drawn)	1
CCCN(CCC)S(=O)(=O)c1ccc(C(=O)Nc2nnc(COC)o2)cc1	0.82
Cc1ccc([N+](=O)[O-])cc1-c1[nH]c(-c2ccc(F)cc2)nc1-c1ccccc1	0.48*
Cc1ccc(NC2c3ncccc3C(=O)N2Cc2ccc(F)cc2)cc1C (stereo not drawn)	0.79
CCOc1ccc(CCNC(=O)c2ccc3nc(N4CCOCC4)sc3c2)cc1	1
CC(C)(C)OC(=O)N1C[C@@H](Sc2nc3ccccc3[nH]2)C[C@H]1C(=O)O	1.2
